“And” between values parts separate entries of the source, which are not always exact repeats. Equal values may be shown once. Results filed as inconclusive are left out. Where a call stands in place of a potency, no number is given. The source made the active and inactive calls. The call rests on the fitted dose curve; in most records, active means well fitted curve in the direction sought with a large enough effect in the repeat runs; inconclusive means weak or mixed curves; inactive means no such curve, though single readings can be large; an effect the other way counts as inactive or inconclusive.
Biological target: Cytochrome P450 1A2 (Homo sapiens) (UniProt P05177)
Sequence (P05177 whole entry, looked up): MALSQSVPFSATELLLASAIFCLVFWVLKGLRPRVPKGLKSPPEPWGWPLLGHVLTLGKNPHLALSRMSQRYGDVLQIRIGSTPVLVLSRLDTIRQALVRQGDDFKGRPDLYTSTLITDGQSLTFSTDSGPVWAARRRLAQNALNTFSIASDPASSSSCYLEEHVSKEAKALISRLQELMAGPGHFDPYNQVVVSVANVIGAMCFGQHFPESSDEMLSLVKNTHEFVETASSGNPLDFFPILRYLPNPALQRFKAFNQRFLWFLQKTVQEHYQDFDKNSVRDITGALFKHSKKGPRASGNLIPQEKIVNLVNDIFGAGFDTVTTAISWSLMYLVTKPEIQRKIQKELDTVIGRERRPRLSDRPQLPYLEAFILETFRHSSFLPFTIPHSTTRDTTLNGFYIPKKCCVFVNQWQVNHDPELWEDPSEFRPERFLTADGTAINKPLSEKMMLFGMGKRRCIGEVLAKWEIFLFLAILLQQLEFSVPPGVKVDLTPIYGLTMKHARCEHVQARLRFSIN
Assay: Cytochrome P450 Family 1 Subfamily A Member 2 (CYP1A2) small molecule antagonists: luciferase reporter qHTS assay (AID 1671199)
Settings: P450-Glo CYP1A2 enzyme, luciferin luminescence, 1 h; series mostly up to 115 µM
In short: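 Luminescence readout (relative luminescence units) after luciferin detection reagent, 20 min RT. Preceded by 1 h room-temperature CYP1A2 reaction with NADPH regeneration solution following 10 min compound preincubation with enzyme and proluciferin substrate. Furafylline positive control.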
Further: nearly all actives have a fitted effect of over 50% in size.
Potency means the concentration at half of the fitted maximal effect.

Question: How did the Potency turn out when Cc1cc(O)ccc1Cl was run?
Answer: 36.2 µM (active) and 44.8 µM (active) and 17.4 µM (active)

Question: With c1ccc2c(c1)CCCC2 as the molecule, how does the Potency read?
Answer: inactive

Question: For COC(C)(C)CCCC(C)C/C=C/C(C)=C/C(=O)OC(C)C (stereo unspecified), which Potency is on record?
Answer: inactive

Biological target: Voltage-gated inwardly rectifying potassium channel KCNH2 (Homo sapiens) (UniProt Q12809)
Sequence (Q12809 whole entry, looked up): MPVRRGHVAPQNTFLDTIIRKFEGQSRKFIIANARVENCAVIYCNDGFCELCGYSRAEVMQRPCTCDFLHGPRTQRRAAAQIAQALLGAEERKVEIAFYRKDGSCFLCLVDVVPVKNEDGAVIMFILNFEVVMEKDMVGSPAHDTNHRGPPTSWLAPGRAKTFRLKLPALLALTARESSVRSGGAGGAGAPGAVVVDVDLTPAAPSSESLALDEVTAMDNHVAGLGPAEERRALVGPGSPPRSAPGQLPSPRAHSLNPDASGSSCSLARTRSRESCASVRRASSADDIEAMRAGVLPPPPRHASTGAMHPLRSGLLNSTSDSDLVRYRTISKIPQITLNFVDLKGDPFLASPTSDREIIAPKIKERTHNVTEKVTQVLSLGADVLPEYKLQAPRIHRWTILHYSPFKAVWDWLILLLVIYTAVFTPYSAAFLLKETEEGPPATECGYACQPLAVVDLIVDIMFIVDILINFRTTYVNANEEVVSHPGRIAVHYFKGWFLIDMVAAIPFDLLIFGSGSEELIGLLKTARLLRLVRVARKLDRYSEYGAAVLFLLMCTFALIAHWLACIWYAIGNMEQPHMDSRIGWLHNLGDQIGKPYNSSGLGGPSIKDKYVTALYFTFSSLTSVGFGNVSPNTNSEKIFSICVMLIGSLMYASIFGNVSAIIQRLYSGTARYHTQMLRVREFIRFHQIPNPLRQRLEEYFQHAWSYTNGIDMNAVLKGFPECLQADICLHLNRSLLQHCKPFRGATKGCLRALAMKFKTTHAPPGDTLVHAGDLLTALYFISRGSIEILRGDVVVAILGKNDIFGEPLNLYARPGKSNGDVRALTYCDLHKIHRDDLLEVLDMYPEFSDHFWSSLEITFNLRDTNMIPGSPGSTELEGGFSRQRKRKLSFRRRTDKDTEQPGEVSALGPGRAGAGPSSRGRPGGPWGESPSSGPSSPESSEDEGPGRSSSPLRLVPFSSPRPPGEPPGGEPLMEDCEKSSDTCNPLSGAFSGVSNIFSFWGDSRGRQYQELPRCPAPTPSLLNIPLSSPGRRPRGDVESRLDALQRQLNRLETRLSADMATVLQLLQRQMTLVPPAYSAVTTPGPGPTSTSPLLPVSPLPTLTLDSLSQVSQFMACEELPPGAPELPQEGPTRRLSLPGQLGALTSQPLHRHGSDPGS
Assay: Human Ether-a-go-go-Related Gene (hERG) channel small molecule antagonists: fluorescence cell-based qHTS assay (AID 1671200)
Settings: hERG-U2OS cells, FluxOR thallium flux fluorescence; series mostly up to 76.8 µM
In short: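 First, 1000 cells per well are seeded and cultured overnight at 37 C. Next, FluxOR II dye is loaded for 1 h at room temperature, protected from light. After 10 more minutes, stimulus is added and fluorescence is read.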

Question: CC(C)CCCCCCOC(=O)c1ccccc1C(=O)OCCCCCCC(C)C was tested. Which Potency did it give?
Answer: inactive

Question: For O=C(O)C1C(C(=O)O)C2(Cl)C(Cl)=C(Cl)C1(Cl)C2(Cl)Cl (stereo unspecified), which Potency is on record?
Answer: inactive

Question: Nc1cccc(Cl)c1 was tested. Which Potency did it give?
Answer: inactive

Question: How did the Potency turn out when COP(=S)(OC)SCN1C(=O)c2ccccc2C1=O was run?
Answer: inactive

Question: How did the Potency turn out when Clc1cnc(Oc2ccc(Oc3ncc(Cl)cc3Cl)cc2)c(Cl)c1 was run?
Answer: 19.5 µM (active)

Question: How did the Potency turn out when O=C(O)c1cc(Oc2ccc(C(F)(F)F)cc2Cl)ccc1[N+](=O)[O-] was run?
Answer: inactive

Question: How did the Potency turn out when Cc1ccc(N=C=O)cc1N=C=O was run?
Answer: inactive

Question: Which Potency does the source give for CN1C(=O)CCS(=O)(=O)C1c1ccc(Cl)cc1 (stereo unspecified) here?
Answer: inactive

Question: Which Potency does the source give for O=S(=O)(O)OOS(=O)(=O)O here?
Answer: inactive

Question: How did the Potency turn out when Cl[C@H]1OCCO[C@@H]1Cl was run?
Answer: inactive

Question: Which Potency does the source give for Cl/C=C/Cl here?
Answer: inactive

Question: How did the Potency turn out when COc1nc(NC(C)C)nc(NC(C)C)n1 was run?
Answer: inactive

Question: For O=C(O)C(Br)Br, which Potency is on record?
Answer: inactive

Question: With O=C(O)Cc1ccccc1 as the molecule, how does the Potency read?
Answer: inactive

Question: How did the Potency turn out when CCSC(=O)N1CCCCCC1 was run?
Answer: inactive

Question: With N#Cc1ccccn1 as the molecule, how does the Potency read?
Answer: inactive

Question: With O=[N+]([O-])c1cc([As](=O)(O)O)ccc1O as the molecule, how does the Potency read?
Answer: inactive

Question: How did the Potency turn out when CN(C)NC(=O)CCC(=O)O was run?
Answer: inactive

Question: How did the Potency turn out when O=[N+]([O-])c1ccc(Cl)c(Cl)c1 was run?
Answer: inactive

Question: With CC(C)(C)C(=O)CCl as the molecule, how does the Potency read?
Answer: inactive

Question: For CCCOC(=O)c1ccccc1C(=O)OCCC, which Potency is on record?
Answer: inactive

Question: Which Potency does the source give for Nc1ncc([N+](=O)[O-])s1 here?
Answer: inactive

Question: Cc1ccc(O)c(C)c1 was tested. Which Potency did it give?
Answer: inactive

— PubChem BioAssay (Tox21)
